Experimental data taken from PubChem BioAssay (NCATS).
Records with an inconclusive call do not appear. The source made the active and inactive calls. Unless noted, calls follow the shape of the dose curve; as a rule, active = well fitted cell-killing curve with a large enough effect; inconclusive = small, poorly fitted or top-dose-only effect, or effect the other way; inactive = no such curve, though single readings can be large or run the other way.

Assays:
[1] = Quantitative High-Throughput drug screen in 47 multiple myeloma cell lines against the NCATS MIPE library collection: L363_DSMZ cell viability assay (AID 1918984); also: potency is read from the fitted curve at half-maximal effect; nearly all actives have a fitted effect of over 40% in size
How it was run: (§1)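 500 cells/well per myeloma line exposed to pinned MIPE 4.0 compounds for 48 h at 37 °C, 5% CO2. Viability read as ATP by CellTiter-Glo luminescence, normalised to DMSO-only (100%) and media-only (0%) wells.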

[2] = Quantitative High-Throughput drug screen in 47 multiple myeloma cell lines against the NCATS MIPE library collection: KMS34_JCRB cell viability assay (AID 1918985); also: potency is read from the fitted curve at half-maximal effect; nearly all actives have a fitted effect of over 40% in size
How it was run: as §1

[3] = Quantitative High-Throughput drug screen in 47 multiple myeloma cell lines against the NCATS MIPE library collection: OCIMY7_PLB cell viability assay (AID 1918987); also: potency is read from the fitted curve at half-maximal effect; nearly all actives have a fitted effect of over 65% in size
How it was run: as §1

[4] = Quantitative High-Throughput drug screen in 47 multiple myeloma cell lines against the NCATS MIPE library collection: OCIMY5_PLB cell viability assay (AID 1918988); also: potency is read from the fitted curve at half-maximal effect; nearly all actives have a fitted effect of over 65% in size
How it was run: as §1

[5] = Quantitative High-Throughput drug screen in 47 multiple myeloma cell lines against the NCATS MIPE library collection: OPM1_PLB cell viability assay (AID 1918989); also: potency is read from the fitted curve at half-maximal effect; nearly all actives have a fitted effect of over 40% in size
How it was run: as §1

[6] = Quantitative High-Throughput drug screen in 47 multiple myeloma cell lines against the NCATS MIPE library collection: U266_ATCC cell viability assay (AID 1919864); also: potency is read from the fitted curve at half-maximal effect; nearly all actives have a fitted effect of over 35% in size
How it was run: as §1

[7] = Quantitative High-Throughput drug screen in 47 multiple myeloma cell lines against the NCATS MIPE library collection: XG1_PLB cell viability assay (AID 1919866); also: potency is read from the fitted curve at half-maximal effect; nearly all actives have a fitted effect of over 35% in size
How it was run: as §1

[8] = Quantitative High-Throughput drug screen in 47 multiple myeloma cell lines against the NCATS MIPE library collection: VP6_DJ cell viability assay (AID 1919867); also: potency is read from the fitted curve at half-maximal effect; nearly all actives have a fitted effect of over 40% in size
How it was run: as §1

[9] = Quantitative High-Throughput drug screen in 47 multiple myeloma cell lines against the NCATS MIPE library collection: UTMC2_PLB cell viability assay (AID 1919868); settings: CellTiter-Glo ATP luminescence, 48 h; viability (% of DMSO control): at 45.8 µM (top of the series) unless noted; also: potency is read from the fitted curve at half-maximal effect; nearly all actives have a fitted effect of over 55% in size
How it was run: as §1

[10] = Quantitative High-Throughput drug screen in 47 multiple myeloma cell lines against the NCATS MIPE library collection: PE2_PLB cell viability assay (AID 1919869); also: potency is read from the fitted curve at half-maximal effect; nearly all actives have a fitted effect of over 35% in size
How it was run: as §1

[11] = Quantitative High-Throughput drug screen in 47 multiple myeloma cell lines against the NCATS MIPE library collection: PCM6_Riken cell viability assay (AID 1919870); also: potency is read from the fitted curve at half-maximal effect; nearly all actives have a fitted effect of over 30% in size
How it was run: as §1

[12] = Quantitative High-Throughput drug screen in 47 multiple myeloma cell lines against the NCATS MIPE library collection: RPMI8226_ATCC cell viability assay (AID 1919871); also: potency is read from the fitted curve at half-maximal effect; nearly all actives have a fitted effect of over 30% in size
How it was run: as §1

[13] = Quantitative High-Throughput drug screen in 47 multiple myeloma cell lines against the NCATS MIPE library collection: OPM2_DSMZ cell viability assay (AID 1919872); also: potency is read from the fitted curve at half-maximal effect; nearly all actives have a fitted effect of over 30% in size
How it was run: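 Myeloma cell lines, 500 cells per well, exposed to MIPE 4.0 library compounds for 48 h at 37C, 5% CO2. Viability from ATP by CellTiter-Glo luminescence; normalised to DMSO (100%) and media-only (0%) wells.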

[14] = Quantitative High-Throughput drug screen in 47 multiple myeloma cell lines against the NCATS MIPE library collection: KMS11_JCRBsus cell viability assay (AID 1919873); also: potency is read from the fitted curve at half-maximal effect; nearly all actives have a fitted effect of over 50% in size
How it was run: as §1

[15] = Quantitative High-Throughput drug screen in 47 multiple myeloma cell lines against the NCATS MIPE library collection: KMS28BM_JCRB cell viability assay (AID 1919874); also: potency is read from the fitted curve at half-maximal effect; nearly all actives have a fitted effect of over 35% in size
How it was run: as §1

[16] = qHTS drug screen for cell cycle checkpoint inhibitors in PARPi-resistant BRCA-mutant ovarian cancer cell lines. (AID 1963452; calls by dose curve); settings: PEO1/OlaR viability, CellTiter-Glo luminescence, 96 h, stronger effect = lower value
How it was run: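 PEO1, PEO4 and PEO1/OlaR ovarian cancer cells, 600 per well, exposed 96 h at 37C to a dilution series. Viability read by CellTiter-Glo luminescence, normalized to DMSO and empty wells; activity summarized as Z-AUC.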

[17] = Quantitative High-Throughput drug screen in 47 multiple myeloma cell lines against the NCATS MIPE library collection: SKMM1_PLB cell viability assay (AID 1919863); settings: SKMM1 myeloma viability, CellTiter-Glo ATP, 48 h; viability: stronger effect = lower value
How it was run: as §1

[18] = Quantitative High-Throughput drug screen in 47 multiple myeloma cell lines against the NCATS MIPE library collection: XG6_PLB cell viability assay (AID 1919865)
How it was run: as §1

[19] = qHTS for identification of novel therapeutic agents for treatment of microphthalmiaassociated transcription factor (MiT) renal cell carcinoma (RCC) (AID 1963991; calls by dose curve; also: potency is read from the fitted curve at half-maximal effect); settings: CellTiter-Glo, 48 h; for z-score: stronger effect = lower value
How it was run: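 Three TFE3-fusion RCC cell lines (UOK109, UOK124, UOK145), 500 cells/well, were exposed to the 1912-compound MIPE 4.0 library for 48 hours at 37 C. Viability was read by CellTiter-Glo luminescence, normalised to DMSO (100%) and empty wells (0%), with 11-concentration curve fits.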

[20] = measured here: PEO1 parental Z-AUC

CNC(=O)c1ccccc1Nc1nc(Nc2ccc(N3CCOCC3)cc2OC)ncc1Cl
0.16: Z-AUC ([16]; measured here: PEO4 Z-AUC)
0.134: Z-AUC [16, 20]
active: Potency [1] 0.132 µM | Potency [2] 0.935 µM | Potency [3] 0.332 µM | Potency [4] 1.32 µM | Potency [5] 5.26 µM | Potency [6] 13.2 µM | Potency [7] 6.62 µM | Potency [8] 0.526 µM | Potency [9] 0.209 µM | Potency [10] 1.18 µM | Potency [11] 10.5 µM | Potency [12] 1.05 µM | Potency [13] 4.18 µM | Potency [14] 0.372 µM | Potency [15] 0.935 µM
inactive: Z-AUC [16] 0.733

Nc1nc(Nc2ccc(S(N)(=O)=O)cc2)nn1C(=O)c1c(F)cccc1F
-0.334: Z-AUC [16, 20]
inactive: Z-AUC [16] 0.423
active: Potency [1] 2.96 µM | Potency [2] 8.33 µM | Potency [3] 3.32 µM | Potency [4] 7.43 µM | Potency [5] 7.43 µM | Potency [17] 10.5 µM | Potency [6] 7.43 µM | Potency [7] 2.35 µM | Potency [8] 5.26 µM | Potency [10] 3.32 µM | Potency [12] 18.7 µM | Potency [13] 14.8 µM | Potency [14] 7.43 µM | Potency [15] 6.62 µM
-0.463: Z-AUC ([16]; measured here: PEO4 Z-AUC)

C=C1C(=CC=C2CCCC3(C)[C@@H]([C@H](C)C=CC=CC(O)(CC)CC)CC[C@@H]23)C[C@@H](O)C[C@@H]1O (some centres undefined)
active: Potency [1] 23.5 µM | Potency [2] 20.9 µM | Potency [3] 29.6 µM | Potency [4] 10.5 µM | Potency [5] 18.7 µM | Potency [6] 23.5 µM | Potency [18] 18.7 µM | Potency [7] 20.9 µM | Potency [8] 10.5 µM | Potency [10] 23.5 µM | Potency [11] 33.2 µM | Potency [12] 26.4 µM | Potency [14] 23.5 µM | Potency [15] 20.9 µM

O=C(C=Cc1cccc(S(=O)(=O)Nc2ccccc2)c1)NO
active: Potency [1] 0.855 µM | Potency [2] 1.36 µM | Potency [3] 2.15 µM | Potency [4] 1.21 µM | Potency [17] 4.29 µM | Potency [6] 2.7 µM | Potency [18] 4.81 µM | Potency [7] 2.41 µM | Potency [9] 1.08 µM | Potency [10] 3.82 µM | Potency [12] 3.4 µM | Potency [14] 1.21 µM | Potency [15] 1.36 µM

Nc1ncnc2c1c(-c1cnc3[nH]ccc3c1)nn2C1CCCC1
inactive: Z-AUC [16] -1.87
-1.31: Z-AUC ([16]; measured here: PEO4 Z-AUC)
-2.04: Z-AUC [16, 20]
active: Potency [1] 0.0935 µM | Potency [2] 1.87 µM | Potency [3] 1.18 µM | Potency [4] 3.32 µM | Potency [5] 0.59 µM | Potency [17] 4.69 µM | Potency [18] 0.526 µM | Potency [7] 0.209 µM | Potency [8] 0.372 µM | Potency [9] 0.526 µM | Potency [10] 1.32 µM | Potency [11] 1.48 µM | Potency [12] 0.166 µM | Potency [13] 0.935 µM | Potency [14] 0.0469 µM | Potency [15] 4.18 µM

CCN(CC)CCCCNc1ncc2cc(-c3cc(OC)cc(OC)c3)c(NC(=O)NC(C)(C)C)nc2n1
active: Potency [1] 14.8 µM | Potency [2] 33.2 µM | Potency [3] 18.7 µM | Potency [4] 16.6 µM | Potency [5] 14.8 µM | Potency [6] 18.7 µM | Potency [7] 8.33 µM | Potency [8] 10.5 µM | Potency [9] 16.6 µM | Potency [10] 20.9 µM | Potency [11] 5.26 µM | Potency [13] 20.9 µM | Potency [14] 23.5 µM
0.00955: Z-AUC ([16]; measured here: PEO4 Z-AUC)
1.07: Z-AUC [16, 20]
inactive: Z-AUC [16] -1.19

O=c1[nH]nc(Sc2ncc([N+](=O)[O-])s2)n1-c1ccc2c(c1)OCCO2
0.187: Z-AUC [16, 20]
active: Potency [1] 3.72 µM | Potency [2] 2.09 µM | Potency [3] 0.935 µM | Potency [4] 2.96 µM | Potency [5] 2.09 µM | Potency [17] 4.18 µM | Potency [6] 2.64 µM | Potency [7] 2.09 µM | Potency [8] 2.35 µM | Potency [9] 2.35 µM | Potency [10] 0.743 µM | Potency [11] 1.48 µM | Potency [12] 3.72 µM | Potency [13] 8.33 µM | Potency [14] 2.96 µM | Potency [15] 2.96 µM
-0.291: Z-AUC ([16]; measured here: PEO4 Z-AUC)
inactive: Z-AUC [16] 0.0772

c1nc2nc(Nc3ccc(N4CCOCC4)cc3)nc(NC3CCCCC3)c2[nH]1
active: Potency [1] 5.26 µM | Potency [2] 5.26 µM | Potency [3] 3.32 µM | Potency [4] 18.7 µM | Potency [5] 4.69 µM | Potency [6] 16.6 µM | Potency [18] 2.09 µM | Potency [7] 1.48 µM | Potency [8] 3.32 µM | Potency [9] 2.64 µM | Potency [10] 3.72 µM | Potency [11] 5.9 µM | Potency [12] 11.8 µM | Potency [14] 5.26 µM | Potency [15] 4.18 µM
0.016: Z-AUC [16, 20]
inactive: Z-AUC [16] -0.117
-0.143: Z-AUC ([16]; measured here: PEO4 Z-AUC)

O=C(Cc1ccc(-c2ccc(OCCN3CCOCC3)cc2)cn1)NCc1ccccc1
active: Potency [1] 0.0148 µM | Potency [2] 0.0148 µM | Potency [3] 0.001 µM | Potency [4] 0.0118 µM | Potency [17] 0.0166 µM | Potency [6] 0.0935 µM | Potency [8] 0.0264 µM | Potency [9] 0.0332 µM | Potency [11] 0.0264 µM | Potency [12] 0.148 µM | Potency [13] 0.0372 µM | Potency [14] 0.0105 µM | Potency [15] 0.0148 µM | Potency ([19]; TFE3-RCC UOK109 viability, active = Z-AUC below -0.8 in all three lines) 0.148 µM
inactive: Z-AUC [16] -0.749
-1.65: z-score ([19]; TFE3-RCC UOK109 viability, measured here: UOK109 Z-AUC)
-2.5: z-score ([19]; TFE3-RCC viability, measured here: UOK124 Z-AUC)
-1.24: z-score ([19]; TFE3-RCC viability, measured here: UOK145 Z-AUC)
-0.848: Z-AUC [16, 20]
-1.63: Z-AUC ([16]; measured here: PEO4 Z-AUC)
